Mot1-301 SUMO = yeast Mot1-301 growth rescue at high temperature, primary screen, SUMOylation pathway inhibitor project, S. cerevisiae, ATP luminescence, 38.5C; S. cerevisiae Mot1-301 growth rescue; percent above DMSO median, 100 means doubled; growth rescue, % at 18.8 µM; actives 1% (n = 320,000); AID 2716, 2010;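 active means every valid replicate shows activation above 250% relative to neutral control wells; inactive means the rest, any valid replicate at or below 250%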
HIF act = HIF pathway transcriptional activators, primary screen, cell-based, U2OS HRE-luciferase, luminescence; AID 1910, 2009; activation, % at 7.5 µM (by protocol); actives 0.32% (n = 300,000); U2OS HRE-luciferase reporter; normalized: DMSO 0%, desferrioxamine 100%;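 active means mean activation of at least 10% of the iron chelator positive control signal, with at least half of replicates also reaching 10%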
AI-2 QS modul = Vibrio harveyi AI-2 quorum sensing modulators, primary screen, JMH597 strain, luminescence/OD600 ratio; activity change, % at 7.5 µM; AID 2094, 2009; Vibrio harveyi JMH597 AI-2 luminescence/OD600 ratio, 9 h; active compounds read low; strain lacks LuxN and CqsS sensors; 0 = neutral-control median; actives 0.4% (n = 300,000); in the data active means activity change below about -75%, passing the limit was not always enough;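 further: luminescence divided by OD600 gain over 9 h not by final OD600 alone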
ALR H2O2 inh = inhibitors of human ALR sulfhydryl oxidase, primary screen, biochemical, H2O2 detection, HRP-luminol luminescence, single point. FAD-linked sulfhydryl oxidase ALR (Homo sapiens), P55789. purified ALR, DTT oxidation. inhibition, % (concentration not given with the values). actives 3.8% (n = 290,000). AID 485317, 2010;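 active means mean replicate inhibition above about 79%, with every replicate also reaching it, limit read from the data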
Target sequence (P55789 whole entry, looked up): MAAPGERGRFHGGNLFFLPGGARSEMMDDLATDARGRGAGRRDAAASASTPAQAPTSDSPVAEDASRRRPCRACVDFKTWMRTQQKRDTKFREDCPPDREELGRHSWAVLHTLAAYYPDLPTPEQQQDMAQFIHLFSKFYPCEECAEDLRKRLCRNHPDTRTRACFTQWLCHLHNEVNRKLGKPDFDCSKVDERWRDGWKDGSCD
Hits are given with their value; . = inactive; / = not tested or not shown. Compounds with a hit are over-represented: about 4.8% of the library has one in this group of screens.

SMILES | Mot1-301 SUMO | HIF act | AI-2 QS modul | ALR H2O2 inh
COc1ccccc1NC(=O)C(C)N(C)Cc1ccc(Cl)s1 (stereo unspecified) | . | . | . | .
CN1C(=O)/C(=C2/C=Cc3ccccc3N2CCCS(=O)(=O)O)SC1=S | . | . | . | 84
CCn1cnc2cc(NCc3ccc(Cl)cc3)ccc21 | . | . | . | .
Cc1cc(-c2nnc(SCC(=O)Nc3nc(-c4ccccc4)cs3)o2)no1 | . | . | . | 99
Cc1ccc(-c2cc(C(=O)N3CCCCCC3)no2)cc1 | . | 12.4 | . | .
Cc1ccc(C(=O)Nc2ccc3c(c2)C(=O)N(C)C3=O)c(C)c1 | . | . | . | /
COc1ccc(S(=O)(=O)N2CCCCCC2)cc1NC(=O)CN1C(=O)NC(C)(c2ccc(C)cc2)C1=O (stereo unspecified) | . | . | . | .
CCCCN(C)C(=O)C1CCCN(S(=O)(=O)c2ccc3c(c2)CC(C)N3C(=O)C2CC2)C1 (stereo unspecified) | . | . | . | .
COc1ccc(S(=O)(=O)Cc2ccc(C(=O)N3CCCC3)o2)cc1 | . | / | . | 94
COCc1cc(C)n(CC(=O)Nc2ccc3c(c2)OCO3)c(=O)c1C#N | . | . | . | .
Cc1ccsc1/C=N/NC(=O)C(N)=O | . | . | . | .
Oc1ccc(Nc2nc(-c3ccccc3F)nc3ccccc23)cc1 | . | . | . | 100
Oc1ccc(/C=N/Nc2ncnc3c2ncn3Cc2ccccc2)cc1O | . | . | . | 96
CCN(CC(=O)Nc1cc(Cl)ccc1C)C(=O)c1ccc2c(c1)NC(=O)C(C)S2 (stereo unspecified) | . | . | . | .
Cc1ccc(-n2nc3cc(C)c(NC(=S)NC(=O)/C=C/c4ccco4)cc3n2)cc1 | . | . | . | 86
O=C(Cc1noc2ccccc12)NNC(=S)Nc1ccc(Cl)cc1 | . | . | . | /
CCCCC(=O)Nc1ccnc(-c2cccnc2)n1 | . | . | . | 85
CC(C)NC(=O)COc1nncc2ccccc12 | . | . | . | 100
CC(=O)Nc1ccc(-c2ccc(NC(C)=O)cc2)cc1 | / | . | . | .
CC(=O)Nc1ccc(S(=O)(=O)NNC(=O)c2cccc(Cl)c2)cc1 | . | . | . | 99
COc1ccc(C)cc1NC(=O)C1CCN(C(=O)c2ccc(C(C)(C)C)cc2)CC1 | . | . | . | .
CC(=O)c1cc(NC(=O)c2ccc([N+](=O)[O-])cc2)c(=O)oc1C | . | . | . | .
O=C(c1ccncc1)c1ccc(N2CCN(C3CC(=O)N(Cc4ccccc4)C3=O)CC2)cc1 (stereo unspecified) | . | . | . | .
COc1ccc(-c2nnc(S/C(=C/c3ccc(Cl)cc3)C(=O)O)o2)cc1 | 679 | . | . | .
Cc1cc(C(=O)NC(Cc2c[nH]c3ccccc23)C(=O)O)c(C)o1 (stereo unspecified) | . | . | . | .
SMILES | Mot1-301 SUMO | HIF act | AI-2 QS modul | ALR H2O2 inh
Cc1cc(=O)oc2cc(OC(C)C(=O)O)c(Cl)cc12 (stereo unspecified) | . | . | . | .
CCOc1cc(/C=C(\C#N)C(N)=O)ccc1OS(=O)(=O)c1ccccc1 | . | . | . | 98
COc1cccc(/C=N/NC(=O)c2cccc(N3CCCC3=O)c2)c1 | . | . | . | .
O=C1CC(N2CCN(c3ccc(O)cc3)CC2)C(=O)N1c1ccc2c(c1)OCO2 (stereo unspecified) | . | . | . | 99
O=C(NCc1n[nH]c(=S)n1-c1ccccc1)c1ccc(S(=O)(=O)N2CCOCC2)cc1 | . | . | . | 91
COc1ccc(OC)c(CCNC(=O)CS(=O)(=O)Cc2nc(-c3ccc(C)cc3)oc2C)c1 | . | . | . | .
COc1ccc(N2CCN(C(=O)COc3ccc4c(C)c(C)c(=O)oc4c3C)CC2)cc1 | . | 51.2 | . | .
COC(=O)/C=C/C(=O)Nc1cccnc1 | . | . | . | 95
CNC(=S)NNc1nc(N2CCOCC2)nc(N2CCOCC2)n1 | . | . | . | 84.9
COc1ccc(S(=O)(=O)N2CCC(C(=O)NN3CCCCC3)CC2)cc1OC | . | / | / | .
C=CCn1c(-c2cccc(OCC)c2)n[nH]c1=S | . | . | . | .
Cc1nnsc1Sc1ccccc1C(=O)O | 376 | . | . | .
O=C(CSc1nnc(-c2ccccc2F)o1)N1CCNC1=O | . | / | / | .
Cc1ccc(S(=O)(=O)CCC(=O)OCC(=O)Nc2ccc(N3CCOCC3)cc2)cc1 | . | . | . | .
O=C(c1ccco1)N1CCN=C1SCc1ccccc1F | . | / | . | 95
O=C(CNC(=O)Cc1ccccc1)NCC(=O)OCC(=O)c1cccc2ccccc12 | . | . | . | .
COc1cccc(/C=N/NC(=O)CNC(=O)C(c2ccccc2)c2ccccc2)c1O | . | 14 | . | /
Cc1c(C(=O)OCC(=O)c2ccc3c(c2)OCCO3)oc2ccccc12 | 312.1 | . | . | .
O=C(CSc1nccc(=O)[nH]1)Nc1ccc(S(=O)(=O)N2CCOCC2)cc1 | . | . | . | 98.8
COc1cc(/C=C/C(=O)OCC(=O)NC(=O)NC(C)(C)C)ccc1O | . | . | . | 98.9
CC(c1ccc(F)cc1)n1c(-c2cccs2)n[nH]c1=S (stereo unspecified) | . | . | . | 92.7
CC(=O)c1ccc(NC(=O)CN2C(=O)NC3(CCc4ccccc43)C2=O)cc1 (stereo unspecified) | . | / | / | .
COC(=O)c1ccc(NC(=O)N2CCOCC2)cc1 | . | . | . | .
Nc1c(NC2CCCCC2)c2ccccc2oc1=O | . | . | . | 99
COc1ccc(NC(=O)c2c3c(nc4ccccc24)CCC3)cc1 | . | . | . | .
SMILES | Mot1-301 SUMO | HIF act | AI-2 QS modul | ALR H2O2 inh
COc1cc(NS(=O)(=O)c2ccc(NC(=O)/C=C/c3cccc([N+](=O)[O-])c3)cc2)ncn1 | . | . | . | 89
Cc1n[nH]c(=S)n(NC(=O)/C=C/C(=O)Nn2c(=S)[nH]nc(C)c2=O)c1=O | / | . | . | /
CN(CC(=O)Nc1ccc(F)c(F)c1F)C(=O)/C=C/c1ccc(Cl)cc1 | . | 224.9 | . | .
O=c1[nH]c(/C=C\c2cccc(F)c2)nc(O)c1[N+](=O)[O-] | . | . | . | 91
Cc1cccc2nc(-c3ccco3)c(Nc3ccc4c(c3)OCCO4)n12 | . | . | . | 95
COc1ccc(N2CCN(C(=O)C3CCCN3S(=O)(=O)c3cccc4nsnc34)CC2)cc1 (stereo unspecified) | . | . | . | .
COc1ccc(CNc2nc3ccccc3n2C)c(O)c1 | . | . | . | /
CCCCC[C@H]1CN(Cc2ccc(OC)cc2)C(=O)[C@@H]1CC(=O)NCc1ccccc1 | . | . | . | .
Cc1ccc(N(CCC#N)C(=O)COC(=O)C2CCN(S(=O)(=O)c3ccc4c(c3)OCCO4)CC2)cc1 | . | . | . | .
COc1ccc(N2CCN(C(=O)CSc3ccccc3)CC2)cc1 | . | . | . | .

Screens as filed in PubChem.
